Our source for the growth values is PubChem BioAssay (NCI).

Compounds without any hit were thinned out: in the full panel of roughly 83,000, 20% have a hit.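 A percent growth of 40 corresponds to 60% growth inhibition; 0 means no net growth; -100 means all cells died. Active threshold: below 10.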 Values without a mark were called inactive. The source made the active and inactive calls.

The assay deals with MDA-MB-468 breast. The assay can be described thus: NCI-60 one-dose screen, 48 h (100 = growth as untreated, 0 = no growth, -100 = all killed). As to conditions: 10 µM unless noted.
As for `COc1ccc(NC(=O)c2sc3nc4c(cc3c2N)CCCC4)cc1`, the growth is 13.6%.
`CCCn1cnc2c(c1=N)C(c1ccc(OC)cc1)c1sc3c(CC)cccc3c1O2` (centres undefined): the growth was 39.4%.
As to `C=CCNC(=S)NNc1ccc([N+](=O)[O-])cn1`, the growth was 98.7%.
In the case of `O=C(CN(C(=O)Cn1c(=O)n2nnnc2c2ccccc21)c1ccccc1C(F)(F)F)Nc1ccc(C(F)(F)F)cc1`, the growth was 108%.
Under `O=C(NOCCO)c1cc(CN2OCCCC2=O)c(F)c(F)c1Nc1ccc(I)cc1F` stands 114%.
With `O=C(NCCN1CCOCC1)OCc1ccc2c(Cl)cc(Cl)c(O)c2n1`, the growth was 81.6%.
Turning to `O=C(CCCCCCCCC(=O)N/N=C\c1ccccc1O)N/N=C\c1ccccc1O`, the growth is -28.4% (active).
Consider `NNC(=O)CSc1nc2scc(-c3ccccc3)c2c(=O)n1-c1ccccc1`, for which the growth was 102%.
For `NC(=O)Nc1ccc2ncnc(Nc3cccc(O)c3)c2c1`, the growth is 67.9%.
On to `CC12CCC(/C(=C/NNc3ccc([N+](=O)[O-])cc3[N+](=O)[O-])C1=O)C2(C)C` (centres undefined), for which the growth is 45%.
With `COc1cc(/C=C2\CN(S(=O)(=O)c3ccccc3)C/C(=C\c3cc(CN4CCCC4)c(O)c(OC)c3)C2=O)cc(CN2CCCC2)c1O`, the growth was -32.1% (active).
Consider `CSc1ccc(C(=O)C[n+]2cccc(C)c2)cc1`, for which the growth is 91.1%.
Under `CC(=O)N1N=C(c2ccc(F)cc2)CC1c1sc(N(C)Cc2ccccc2)nc1Cl` (centres undefined) stands 98.1%; under `COc1cc2nc(Nc3cccc(C(=O)O)c3)nc(N)c2cc1OC`, 108%.
